The structures appear in SMILES notation. Unmarked numbers belong to inactive results. The call rests on the fitted dose curve; in most records, active means well fitted activation curve with a large enough effect in the repeat runs; inconclusive means weak or mixed curves; inactive means flat fitted curve, though single readings scatter.

The record followed here is PubChem BioAssay (Tox21).
On the % scale 0 is the no-effect control and ±100 the full control effect.

This test in a line: A CellTox Green Cytotoxicity Assay to monitor cytotoxicity in HEK293 cells - 0 hour (AID 1224869). Further: nearly all actives have a fitted effect of over 50% in size. As to conditions: CellTox Green fluorescence; series mostly up to 76.8 µM; cytotoxicity: at the top concentration. The text has this: National Center for Advancing Translational Sciences [NCATS]
NIH Chemical Genomics Center [NCGC]
U.S. Environmental Protection Agency [EPA]
National Institutes of Environmental Health Sciences [NIEHS]
National Toxicology Program [NTP]
Cell-based models are critical for drug discovery. Determining the natural cytotoxic effects resulting from test compounds is an essential research activity. A CellTox Green Cytotoxicity Assay to monitor cytotoxicity in real time of continues cell culture during 40 hours of the compound treatment was used to screen Tox21 10K library compounds in Hek293 cells. CellTox Green Cytotoxicity Assay is a nonlytic, homogeneous, biofluorescent method to measure cytotoxicity in cell culture after experimental manipulation. The assay system uses a proprietary asymmetric cyanine dye that is excluded from viable cells but preferentially stains the dead cell's DNA. […] Viable cells produce no appreciable increases in fluorescence. Therefore, the fluorescence signal produced by the binding interaction with dead cell DNA is proportional to cytotoxicity.
The mixture of Hek293 cell suspension and reagents were dispensed at 600cells/6 ul/well in 1536-well tissue culture treated black solid bottom plates using a Multidrop dispenser. After the assay plates were incubated at a 37 C/5% CO2 incubator for 5 hours, 23 nL of compounds dissolved in DMSO, positive and negative controls was transferred to the assay plate by a pintool work station. The plates were incubated at 37 C for 40 hours. The fluorescence intensity were measured at 0h, 8h, 16h, 24h, 32h and 40h time points using ViewLux plate reader during compound treatment.
As to `CC(C)Cn1cnc2c1c(=O)n(C)c(=O)n2C`, the “cytotoxicity” value was 2.89% [at 35.3 µM]. In the case of `OCC(O)CN1CCN(c2ccccc2)CC1` (stereo not given), the “cytotoxicity” value was 1.5% [at 35.3 µM]. The result for `C=CC/C=C/C` reads -0.177%; that for `COC(=O)c1cccc(Cl)c1`, -1.68%; that for `CC(C)OC(=O)OCOP(=O)(CO[C@H](C)Cn1cnc2c(N)ncnc21)OCOC(=O)OC(C)C`, -1.48% [at 35.3 µM]. The result for `OC1OCCOC1O` (stereo not given) reads -4.27%; that for `CCCCCCC1(C)CCC(=O)O1` (stereo not given), -2.87%.

For `O=[N+]([O-])c1c(Cl)cc(Cl)cc1Cl`, the “cytotoxicity” value is 0.366%. As to `CC(=O)CC(=O)OC(C)(C)C`, the “cytotoxicity” value is 2.94%. As to `CCC(C)C(=O)OCCc1ccccc1` (stereo not given), the “cytotoxicity” value was 1.73%. The figure for `COc1cc2c(cc1OC)C(=O)C(CC1CCN(Cc3ccccc3)CC1)C2` (stereo not given) is -4.07% [at 35.3 µM]; for `O=C(O)CCCCCC(=O)O` it is 0.797%; for `CC(C)C[C@@H]1[C@H](c2ccccc2)OC(=O)N1CCCN1CCCCCC1` it is -0.276% [at 35.3 µM]. Regarding `O=NN(CCCl)C(=O)NC1CCCCC1`, the “cytotoxicity” value was -5.31% [at 35.3 µM]. Take `CNCCS(=O)(=O)O`: the “cytotoxicity” value was 2.19%. As to `NCC1(Cc2noc(=O)[nH]2)CCCCC1`, the “cytotoxicity” value is -0.68%. The figure for `CC(=O)OCC(=O)Nc1cc(C#N)cc(NC(=O)COC(C)=O)c1Cl` is 3.81% [at 35.3 µM]; for `CN(C)CC/C=C1/c2ccccc2COc2ccc(CC(=O)O)cc21` it is 5.32% [at 35.3 µM]; for `CCC(C(=O)OCCN1CCOC(c2ccccc2)C1C)c1ccccc1` (stereo not given) it is -7.77% [at 35.3 µM].

Turning to `CCCSSCCC`, the “cytotoxicity” value was 1.57%. Consider `O=C(O)c1cc2ccccc2nc1C(=O)O`, for which the “cytotoxicity” value was -1.12%. The figure for `CC1(C)Oc2ccc(C#N)cc2[C@@H](N2CCCC2=O)[C@@H]1O` is 0.132% [at 35.3 µM]. On to `Cc1ccc(C)c([N+](=O)[O-])c1`, for which the “cytotoxicity” value was -10%. With `O=C(O)CNC(=O)CNC(=O)CNC(=O)CSC(=O)c1ccccc1`, the “cytotoxicity” value was -0.152% [at 35.3 µM]. With `O=C(CCCCC(=O)Nc1c(I)cc(I)c(C(=O)O)c1I)Nc1c(I)cc(I)c(C(=O)O)c1I`, the “cytotoxicity” value is 0.759% [at 35.3 µM]. The figure for `CCOC(=O)CC1(C)OCC(C)O1` (stereo not given) is -5.41%. Take `CCC(C)OC(C)CC` (stereo not given): the “cytotoxicity” value is -0.317%.

Consider `OCC1CCC(CO)CC1` (stereo not given), for which the “cytotoxicity” value is -0.961%. For `COC(=O)c1ccccc1C(=O)O`, the “cytotoxicity” value was -6.65%. On to `O=Cc1cc2ccccc2o1`, for which the “cytotoxicity” value was 3.53%. Take `CC(=O)c1cc(C)oc1C`: the “cytotoxicity” value was -2.86%. Consider `CC1(C)O[C@H]2CC(=O)OC[C@]23[C@H]2CC[C@@]4(C)[C@H](c5ccoc5)OC(=O)[C@H]5O[C@]54[C@]2(C)C(=O)C[C@@H]13`, for which the “cytotoxicity” value is 0.0103% [at 35.3 µM]. In the case of `CC(=O)O[C@@H]1CC2CCC1(C)C2(C)C` (stereo not given in full), the “cytotoxicity” value was -9.68%. With `COc1cc2c(cc1OC)CN(C(=O)[C@H](C)N[C@@H](CCc1ccccc1)C(=O)O)[C@H](C(=O)O)C2`, the “cytotoxicity” value is 2.12% [at 35.3 µM]. As for `Cc1cccc(Cl)c1`, the “cytotoxicity” value was -3.42%. On to `CC(C)(CO)C(O)C(=O)NCCCO` (stereo not given), for which the “cytotoxicity” value was -3.84%. The result for `COc1cc(/C=C/C(N)=O)cc(OC)c1OC` reads -0.723% [at 35.3 µM]. For `CCNC(=O)NCc1cccc(Cl)c1`, the “cytotoxicity” value is -12.5% [at 35.3 µM]. For `C=Cc1ccc(C(C)(C)C)cc1`, the “cytotoxicity” value is -5.6%. Regarding `CCCC(CC)c1ccccc1` (stereo not given), the “cytotoxicity” value is 3.35%.
